# Results from PubChem BioAssay AID1851 (National Center for Advancing Translational Sciences (NCATS), 2009).
# Several values for one entry are separate records, joined by “and”; a condition that tells them apart may be missing. Identical values can stand only once. The whole screen tested about 16,000 compounds, of which about 5,800 (36%) were called active. Roughly 23% stayed inconclusive and do not appear here. Calls follow the shape of the dose curve; as a rule, active = well fitted curve in the direction sought with a large enough effect; inconclusive = small, poorly fitted or top-dose-only effect, or effect the other way; inactive = no such curve, though single readings can be large or run the other way. The list shows a part of the results. A structure can be active in one record and inactive in another.
# Target: Cytochrome P450 2C19 (Homo sapiens) (UniProt P33261)
# Assay: Cytochrome panel assay with activity outcomes
# Conditions: recombinant CYP, pro-luciferin dealkylation, luminescence, p450-cyp2c19; series mostly up to 57.1 µM; activity, negative = inhibition: at the top concentration
# % is scaled to controls: 0 for no effect and ±100 for the full control effect.
# Cytochrome P450 2C19 (Homo sapiens), sequence (P33261 whole entry, looked up): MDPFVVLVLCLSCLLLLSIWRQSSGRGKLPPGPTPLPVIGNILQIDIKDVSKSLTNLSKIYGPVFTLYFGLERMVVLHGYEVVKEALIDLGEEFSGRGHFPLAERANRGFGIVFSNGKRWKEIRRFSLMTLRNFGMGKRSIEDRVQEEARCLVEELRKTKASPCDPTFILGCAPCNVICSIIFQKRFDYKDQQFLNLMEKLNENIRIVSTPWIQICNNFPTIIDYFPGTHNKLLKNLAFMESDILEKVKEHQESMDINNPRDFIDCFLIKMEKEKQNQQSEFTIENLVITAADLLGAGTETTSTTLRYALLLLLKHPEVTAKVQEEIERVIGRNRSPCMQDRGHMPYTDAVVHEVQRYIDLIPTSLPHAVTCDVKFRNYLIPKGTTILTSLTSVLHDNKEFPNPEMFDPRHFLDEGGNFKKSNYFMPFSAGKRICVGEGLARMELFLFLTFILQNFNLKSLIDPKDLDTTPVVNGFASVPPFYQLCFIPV
Structure (SMILES),"activity, negative = inhibition",AC50
O=C(O)Cc1cnc[nH]1,0.662% (inactive),
C[N+]1(C)[C@@H]2CC[C@H]1CC(OC(=O)c1c[nH]c3ccccc13)C2 (some centres not stated),19.7% (inactive),
CCC(COC(=O)NC)NC(=O)Oc1ccccc1 (configuration not stated),-27.3% (inactive),
CN1CCN(c2ncc3ncc(=O)n(C)c3n2)CC1,-10.5% (inactive),
C[C@H]1CC[C@@]2(NC1)O[C@@H]1C[C@H]3[C@@H]4CC=C5C[C@@H](O)CC[C@]5(C)[C@@H]4CC[C@]3(C)[C@@H]1[C@@H]2C,-5.7% [at 25.6 µM] (inactive),
COc1cc(CCN)ccc1O,42.9% (inactive),
O[Si@](CCCN1CCCCC1)(c1ccc(F)cc1)C1CCCCC1,-23.4% (inactive),
CC(C)CN1CCC2(CC1)CCN(S(C)(=O)=O)CC2,38.1% (inactive),
Cn1c(O)c(C(c2ccccn2)c2c(O)n(C)c(=S)n(C)c2=O)c(=O)n(C)c1=S,-17.6% (inactive),
O=[N+]([O-])c1ccc(S(=O)(=O)Cc2ccccc2)c([N+](=O)[O-])c1,,2 µM (active)
CSCC[C@@H](N)P(C)(=O)O,29.3% [at 11.4 µM] (inactive),
CC(C)[C@@H]1CN[C@H](C(=O)O)[C@@H]1CC(=O)O,-4.7% (inactive),
O=C1CN=C(c2cccs2)c2c(sc3c2CCCC3)N1,,15.8 µM (active)
COc1cc(C=C(C#N)C#N)cc(O)c1O,13.5% (inactive),
Oc1ccc2c3c1O[C@@H]1c4[nH]c5c(c4C[C@@]4(O)[C@@H](C2)N(CC2CC2)CC[C@]314)C[C@]1(O)[C@@H]2Cc3ccc(O)c4c3[C@@]1(CCN2CC1CC1)[C@H]5O4,-16.2% (inactive),
CN1CC[C@@]2(CCCN(C(=O)Oc3ccccc3)C2)C1,-1.21% (inactive),
O=C(Nc1cccc(F)c1)N1CC2(CCN(C(=O)Oc3ccccc3)CC2)C1,-16.3% (inactive),
N#CCCN,18.2% (inactive),
COCCn1c(SCc2nc3sc(C(=O)OC)c(C)c3c(=O)[nH]2)nc2ccccc21,,0.708 µM (active)
c1cncc(CNCCN2CCNCC2)c1,7.54% [at 11.4 µM] (inactive),
COC(=O)C(O)(c1c(C)[nH]c2ccccc12)C(F)(F)F (configuration not stated),,5.01 µM (active)
C[C@H](Br)C(=O)c1ccc2cc(Br)c3ccccc3c2c1,-42.1% [at 11.4 µM] (inactive),
N[C@H](Cn1ccc(=O)[nH]c1=O)C(=O)O,23.1% (inactive),

Structure (SMILES),"activity, negative = inhibition",AC50
O=[N+]([O-])c1cc(O)c(O)c([N+](=O)[O-])c1,-35.3% (inactive),
C[C@@H](C(=O)OC1C[C@H]2CC[C@@H](C1)N2C)c1ccc(Br)cc1 (some centres not stated),-8.86% (inactive),
CS(=O)(=O)O[C@H]1CN2CCC1CC2,20.2% [at 11.4 µM] (inactive),
COc1ccc2c(c1)CN([C@H](C)[C@@H]1CC[C@@H]3[C@H]4CC[C@H]5C[C@@H](O)CC[C@@]5(C)[C@H]4CC[C@]31C)CO2,,1 µM (active)
c1ccc(N2CCC3(CCNCC3)CC2)cc1,-25.2% (inactive),
C[N+]1(C)CCN(c2ccccc2)CC1,32% (inactive),
O=C(Nc1cccc(F)c1)N1CC2(CCNCC2)C1,-10.4% (inactive),
CN(C)CS/C(N)=N/[C@H](O)C(Cl)(Cl)Cl,-3.05% [at 11.4 µM] (inactive),
c1ccc(N2CC[C@@]3(CCCNC3)C2)cc1,,inactive
CC(=O)c1ccc2c(c1)N(CCCN(C)C)c1ccccc1S2,-0.627% [at 25.6 µM] (inactive),
C[C@@H]1O[C@H](OC2[C@@H](O)[C@H](O)C(O)[C@H](O)[C@H]2O)[C@@H](N)C[C@@H]1N=C(N)C(=O)O (some centres not stated),19% [at 11.4 µM] (inactive),
Cc1ccc(C2CC(=O)C(C=NCCN3CCN(C(=O)Cc4ccccc4)CC3)=C(O)C2)cc1 (configuration not stated),,3.16 µM (active)
COc1ccc2[nH]cc(CCN)c2c1,-24.4% (inactive),
O=C(Nc1ccc(Cl)cc1C(=O)c1ccccc1)c1ccco1,,4.47 µM (active)
CC1=NCCc2c1[nH]c1cc(O)ccc21,-35.5% [at 25.6 µM] (inactive),
Cc1nc(-c2ccc(-c3ccc(C(=O)N4CCc5cc6c(cc54)C4(CCN(C)CC4)CO6)cc3)c(C)c2)no1,,inactive and 3.98 µM (active)
c1ccc2c(c1)[I+]c1ccccc1-2,,501 nM (active) and 63.1 nM (active)
CO[C@@H]1CC=C2CCN3CCC4=C(CC(=O)OC4)[C@]23C1,-6.6% (inactive),
c1ccc2cc(CC3=NCCN3)ccc2c1,-11.6% (inactive),
c1cc(CN2CCC3(CCNCC3)CC2)ccn1,,inactive
COc1ccc(C[C@H]2c3cc(OC)c(OC)cc3CCN2C)cc1OC,-22.8% [at 25.6 µM] (inactive),
O=C(O)[C@H]1CCN1,-2.64% (inactive),
COc1cc([C@@H](O)CN)ccc1O,-35.2% (inactive),

Structure (SMILES),"activity, negative = inhibition",AC50
O=C(c1ccco1)N1CCC[C@@]2(CCN(Cc3ccncc3)C2)C1,,2.51 µM (active)
CC(=O)[C@]1(O)CC[C@@H]2[C@H]3C[C@@H](C)C4=CC(=O)CC[C@@]4(C)[C@H]3[C@@H](O)C[C@]21C,-31.5% [at 11.4 µM] (inactive),
NC(N)=Nc1ccc2[nH]c3c(c2c1)C[C@]1(O)[C@@H]2Cc4ccc(O)c5c4[C@]1(CCN2CC1CC1)[C@@H]3O5,-20.9% (inactive),
O=C(C[C@H](c1ccccc1)c1c(O)c2ccccc2oc1=O)c1ccccc1,-17.3% [at 11.4 µM] (inactive),
Ic1ccccc1CN[C@@H]1C2CCN(CC2)[C@H]1C(c1ccccc1)c1ccccc1,,inactive
COC(=O)[C@@]1(Cc2ccc(F)cc2)[C@H]2c3cc(C(=O)N(C)C)[nH]c3C[C@H]2CN1C(=O)c1ccccc1,,20 µM (active)
O=C1c2ccccc2-c2cc([N+](=O)[O-])c([N+](=O)[O-])cc21,,0.398 µM (active)
NCCc1c[nH]c2ccccc12,-13.2% (inactive),
CN1C(=O)CCS(=O)(=O)[C@@H]1c1ccc(Cl)cc1,12.3% [at 25.6 µM] (inactive),
Brc1c(NC2=NCCN2)ccc2nccnc12,-34.5% (inactive),
CCOC(=O)C1Cc2c([nH]c3ccccc23)CN1 (configuration not stated),,1.58 µM (active)
C=C1[C@@H]2C[C@@]3([C@H]1O)[C@H]1C[C@@H]4[C@@]5(C)CC[C@H](O)[C@]4([C@H]1N(CC)C5)[C@H]3C[C@H]2O,3.61% [at 25.6 µM] (inactive),
C[C@@H](Cc1ccc(OCC(=O)O)cc1)NC[C@H](O)c1cccc(Cl)c1,,inactive and 5.01 µM (active)
NC(N)=NN=Cc1c(Cl)cccc1Cl,27.6% [at 25.6 µM] (inactive),
O=C1NC(=S)NC(=O)C1=Cc1cccc2cc3ccccc3cc12,-39.2% [at 11.4 µM] (inactive),
Cc1ccc(S(=O)(=O)NCC2CCC(C(=O)N3CCC4(CC3)OCCO4)CC2)cc1 (configuration not stated),,14.1 µM (active)
CCC(=O)Nc1ccc(N2CCN(CC)CC2)c(Cl)c1,-6.94% (inactive),
COCOc1ccc(Br)cc1C(=O)/C=C\c1ccc2c(c1)OCO2,,0.0631 µM (active)
COC(=O)N1CCN(C(=O)Cc2ccc(Cl)c(Cl)c2)[C@H](CN2CCCC2)C1,,inactive and 25.1 µM (active)
COc1cc(CN2CCN(C(=O)COc3ccccc3)CC2)cc(OC)c1OC,-23.4% (inactive),
Fc1ccc(C(OCCN2CCN(C/C=C\c3ccccc3)CC2)c2ccc(F)cc2)cc1,,7.94 µM (active)
C[C@@H]1[C@@H](C)N1C[C@H](O)Cn1ccnc1[N+](=O)[O-] (some centres not stated),3.22% [at 11.4 µM] (inactive),
CCN1C[C@]2(COC(=O)c3ccccc3N3C(=O)C[C@H](C)C3=O)CC[C@H](OC)[C@@]34[C@@H]5C[C@H]6[C@H](OC)[C@H]5[C@](O)(C[C@@H]6OC)[C@@](O)([C@@H](OC)[C@@H]23)[C@@H]14,3.08% (inactive),

Structure (SMILES),"activity, negative = inhibition",AC50
C[C@@]12CC[C@@H]3[C@H](CCC4=CC(=O)CC[C@]43C)[C@@H]1CC[C@@H]2C(=O)COS(=O)(=O)c1ccc(Br)cc1,-21.8% [at 11.4 µM] (inactive),
Cc1cccc([C@H](C)c2cnc[nH]2)c1C,,5.01 µM (active)
COc1cc(-c2ccc(=O)[nH]n2)ccc1OC(F)F,,15.8 µM (active)
C[C@@]12CC[C@H]3[C@@H](CCC4=C(O)C(=O)CC[C@]43C)[C@H]1CCC2=O,-47.2% (inactive),
c1ccc2sc(C3(N4CCCCC4)CCCCC3)cc2c1,-26.2% (inactive),
CCN=C=NCCCN(C)C,27.1% [at 11.4 µM] (inactive),
Cc1sc(NC(=O)C2C3CCC(O3)C2C(=O)O)c(C(=O)OC(C)C)c1-c1ccc(Cl)cc1 (configuration not stated),,14.1 µM (active)
COc1ccc2[nH]c3c(c2c1)CCN=C3C,,inactive
O=C(Oc1ccccc1)N1CCC2(CCCN(Cc3ccccc3)C2)CC1,-12.9% (inactive),
CCCN(CCC)CCc1c[nH]c2ccc(C(N)=O)cc12,-15% (inactive),
COC(=O)[C@H]1[C@H](c2ccccc2)C(=O)[C@@]2(O)c3ccccc3O[C@@]12c1ccccc1,-15.7% [at 11.4 µM] (inactive),
C[C@H](CN(C)C)C(C#N)(c1ccccc1)c1ccccc1,31.1% [at 11.4 µM] (inactive),
CN1C(=O)c2ccccc2Sc2ccc(C(=O)N3CCC4(CC3)OCCO4)cc21,-9.78% (inactive),
C[C@]1(O)CC[C@H]2[C@@H]3[C@@H](O)CC4=CC(=O)CC[C@@]4(C)[C@H]3CC[C@]21C,12.3% [at 11.4 µM] (inactive),
CC(=O)O[C@@H]1CN2CCC1CC2,-13.1% (inactive),
N=C1c2ccccc2CN1NC(=O)c1ccc(Cl)cc1,1.92% (inactive),
C[C@@]12CC[C@H]3[C@@H](CC=C4C[C@H](OS(=O)(=O)O)CC[C@]43C)[C@H]1CCC2=O,-11.8% (inactive),
C[C@@]12CC[C@H](O[C@@H]3O[C@H](CO)[C@@H](O)[C@H](O)[C@@H]3O)C[C@@H]1CC[C@H]1[C@H]2CC[C@@]2(C)[C@@H](C3=CCOC3=O)CC[C@]12O,22.6% [at 11.4 µM] (inactive),
CCC1=C(C[C@H]2NCCc3cc(OC)c(OC)cc32)C[C@H]2c3ccccc3CCN2C1,-4.76% [at 11.4 µM] (inactive),
Clc1cc(I)cc(Cl)c1NC1=NCCN1,-0.585% (inactive),
O=C(CNS(=O)(=O)c1cccs1)N1CCC2(CC1)OCCO2,,7.08 µM (active)
CC[N+](CC)(CC)CCOc1cccc(OCC[N+](CC)(CC)CC)c1OCC[N+](CC)(CC)CC,-7.51% (inactive),
C[C@@H](COc1ccccc1)N(CCCl)Cc1ccccc1,,10 µM (active)
